Only some compounds are listed: those with a hit (about 2.1% of all), similar ones and a draw of the others.
CendR NRP1 mod = alters CendR peptide binding to human NRP-1 | O14786 | inhibition, % at 25 µM | FAM-RPARPAR peptide binding to NRP-1, fluorescence polarization | 0.85% of 360,000 active;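 active means inhibition or corrected inhibition above about 18%, plus a signal ratio from 0.5 to 1.5, limit read from the data, passing the limit was not always enough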
Target sequence (O14786 whole entry, looked up): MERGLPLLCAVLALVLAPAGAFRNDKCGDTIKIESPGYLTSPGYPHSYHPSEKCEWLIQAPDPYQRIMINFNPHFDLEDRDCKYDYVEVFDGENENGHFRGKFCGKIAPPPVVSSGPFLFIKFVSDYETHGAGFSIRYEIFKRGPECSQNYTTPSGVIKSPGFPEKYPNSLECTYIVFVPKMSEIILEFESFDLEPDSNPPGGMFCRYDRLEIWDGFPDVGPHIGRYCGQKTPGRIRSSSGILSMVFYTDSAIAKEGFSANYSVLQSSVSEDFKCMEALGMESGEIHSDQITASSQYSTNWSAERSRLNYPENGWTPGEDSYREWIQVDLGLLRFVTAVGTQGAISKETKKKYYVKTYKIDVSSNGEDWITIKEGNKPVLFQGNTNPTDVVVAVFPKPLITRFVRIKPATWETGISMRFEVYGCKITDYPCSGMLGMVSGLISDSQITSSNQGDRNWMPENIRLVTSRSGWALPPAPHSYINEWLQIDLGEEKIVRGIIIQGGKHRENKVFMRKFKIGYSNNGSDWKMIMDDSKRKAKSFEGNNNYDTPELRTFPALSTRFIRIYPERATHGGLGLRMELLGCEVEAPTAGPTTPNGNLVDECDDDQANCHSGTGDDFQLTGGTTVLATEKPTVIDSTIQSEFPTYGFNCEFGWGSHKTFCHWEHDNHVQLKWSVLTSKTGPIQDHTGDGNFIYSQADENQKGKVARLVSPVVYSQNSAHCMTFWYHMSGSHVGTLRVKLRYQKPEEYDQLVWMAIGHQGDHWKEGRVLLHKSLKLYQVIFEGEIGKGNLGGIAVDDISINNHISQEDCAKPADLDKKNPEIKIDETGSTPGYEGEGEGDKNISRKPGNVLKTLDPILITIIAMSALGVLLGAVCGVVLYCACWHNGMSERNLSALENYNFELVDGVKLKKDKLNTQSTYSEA
eIF4H FP inh = inhibitors of RNA binding by human eIF4H; Q15056; eIF4H fluorescence polarization binding assay; inhibition, % at 35 µM; 0.94% of 290,000 active;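 further: calls also rest on retests at 20 µM and on dose response follow-up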
MLLE-PAM2 inh = inhibitors of microRNA-mediated deadenylation, human PABP1 MLLE binding; 0.36% of 360,000 active; inhibition, % at 20 µM; P11940; GST-MLLE / FITC-PAM2 fluorescence polarization; in the data active means inhibition above about 35%, passing the limit was not always enough;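 further: plate controls were DMSO wells with GST-MLLE for no effect and wells lacking GST-MLLE protein for full effect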
PABP FP inh = PABP-poly(A) binding inhibition. PABP-poly(A) RNA binding, fluorescence polarization. inhibition, % at 35 µM. AID 2014. P11940. 1% of 290,000 active;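 further: calls also rest on retests at 20 µM and on dose response follow-up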
Active calls of the source: *; ? = inconclusive; / = no result given; + = active, no number. Unless noted, how the calls were made is not given here.

SMILES	CendR NRP1 mod	eIF4H FP inh	MLLE-PAM2 inh	PABP FP inh
O=c1[nH]ncn1-c1cccc(C(F)(F)F)c1	11	59*	0	32
Cc1cc(=O)[nH]c(N=N/C(=N/Nc2ccc(O)cc2)c2ccccc2)n1	6	18	31	10
Cc1cc(=O)[nH]c(N/N=C/c2ccc(Cl)cc2Cl)n1	4	-27	-6	10
CSc1nc(NCCOCCO)c2sc3nc(-c4ccco4)c4c(c3c2n1)CCC4	-122	94*	-6	94*
Cn1cnc2cc(NC(=O)c3ccco3)ccc21	24*	-17	-9	-4
CCOC(=O)C1=NOC(COc2ccccc2C=O)C1 (stereo unspecified)	-2	6.7*	17	67*
COCCn1c(C)cc(C(=O)CSc2ccc3ccccc3n2)c1C	5	62*	11	69*
CNCc1ccc(OCc2ccccc2)c(OC)c1	-9	-4	-10	2
O=C(N=Nc1c(O)[nH]c2ccccc12)c1ccc(CN2CCOCC2)cc1	-2	4	-10	15
C#CCOCCOCCOCCNc1nc(N2CCN(C(=O)Cn3cc(CCO)nn3)CC2)nc(N2CCN(C(=O)[C@H](C)n3cc(CCCN=C(N)N)nn3)CC2)n1	23*	/	11	/
CC1(C(=O)NS(=O)(=O)c2cccc(Cl)c2)CCN1C(=O)CCc1ccccc1 (stereo unspecified)	-7	/	4	/
O=C(CSc1nc2ccccc2n1Cc1ccccc1)N/N=C/c1ccccc1C(=O)O	-15	0	-25	5
COc1ccccc1OCC(=O)O	-7	6	-3	-1
O=C(/C=C/c1cccc(Cl)c1)OCC(=O)c1ccc[nH]1	-1	/	11	/
Cc1cc(C(=O)OCC(=O)N2CCc3ccccc32)ccc1[N+](=O)[O-]	8	/	2	/
COc1ccc(N(CC(=O)NCc2ccco2)C(=O)CCC(=O)Nc2ccccn2)cc1	21*	8	-9	11
COc1ccc(C(CNc2ccc(S(=O)(=O)N3CCN(C)CC3)cc2[N+](=O)[O-])N(C)C)cc1 (stereo unspecified)	12	/	1	/
Cc1ccc2c(c1)S/C(=C\c1cccc[n+]1C)N2CCO	-7	-6	-144	75*
FC(F)(F)C1=Nc2cccc3cccc(c23)N1	38*	/	1	/
CC(=O)Nc1ccc(S(=O)(=O)NC(C)C(=O)NCC(c2ccco2)N(C)C)cc1 (stereo unspecified)	27*	/	30	/
CC(C)(C)c1ccc(CNc2ccc([N+](=O)[O-])cn2)cc1	32*	-2	-1	-2
COc1cccc(-c2nc(-c3ccccc3)nc(N3CCN(C)CC3)c2C#N)c1	14	+	1	59
CCCCCCn1c(CN2CCC(C)CC2)nc2c1c(=O)n(C)c(=O)n2C	5	2	21	-1
O=C(NC(=S)Nc1ncccn1)c1ccccc1Cl	-2	2	41*	-8
O=C(COC(=O)c1ccccn1)c1ccc([N+](=O)[O-])cc1	22*	68	20	-10
SMILES	CendR NRP1 mod	eIF4H FP inh	MLLE-PAM2 inh	PABP FP inh
CC1=CCC(C(=O)O)C(C(=O)NC2CCCCC2)C1 (stereo unspecified)	-2	70*	6	13
CCc1c(C)nc2ncnn2c1N1CCCC(C(=O)Nc2ccc(NC(C)=O)cc2)C1 (stereo unspecified)	29*	0	17	5
CSc1nc2oc3c(c2c2nncn12)CC(C)(C)SC3	3	32	45*	25
COc1cccc(/C=C/C(=O)OCC(=O)N2CCCC2)c1OC	-6	/	11	/
O=C(COC(=O)c1cc(=O)[nH]c2ccccc12)NCc1ccc(Cl)cc1	9	/	6	/
O=C(N/N=C/c1cc(Br)c(O)c(Br)c1O)c1ccc2c(c1)OCCO2	-38	54*	-25	4
Cn1c(SCC(=O)NCc2ccco2)nnc1-c1ccccc1	-1	-2	4	0
COc1ccc(C)cc1NC(=O)C(c1ccccc1)N1CCNC(=O)C1 (stereo unspecified)	-14	9	13	16
O=C(/C=C/[C@H]1O[C@@H](n2cnc3c(NC(=O)c4ccccc4)ncnc32)[C@H](O)[C@@H]1O)NCc1ccco1	22*	/	8	/
Cc1ccc(-c2ccc(/C=N/N3C(=O)C4C5C=CC(CC5)C4C3=O)o2)c([N+](=O)[O-])c1 (stereo unspecified)	6	53*	19	58*
CCOC(=O)c1ccc2[nH]c3c(c2c1)CN(C)CC3	-2	0	2	-4
Cc1cccc(/C=N/c2sc3c(c2C(=O)OC(C)(C)C)CCN(C)C3)c1O	31*	4	-2	-7
COc1ccc(S(=O)(=O)NC(C)C(=O)NCc2ccccn2)cc1Cl (stereo unspecified)	8	-1	-1	2

Screening data: PubChem BioAssay, Sanford-Burnham Center for Chemical Genomics
